What all share (experiment): PBM; 200 nM protein, PBS
Holding throughout (conditions): dsDNA, one strand shown

Assay [1] has as its target HOXB9 (Homo sapiens, UniProt P17482 171-250, T197M).
The target of assay [2] is HOXC9 (Homo sapiens, UniProt P31274 178-260, K195R).
The target of another assay is T1, VENTX (Homo sapiens, UniProt O95231 78-163).
T1 sequence: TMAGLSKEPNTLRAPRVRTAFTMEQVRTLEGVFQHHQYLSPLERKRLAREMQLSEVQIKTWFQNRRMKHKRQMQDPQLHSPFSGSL

Assay [3] concerns the target HOXA7 (Homo sapiens, UniProt P31268 116-202).
For assay [4], the target named is HOXC10 (Homo sapiens, UniProt Q9NYD6 254-340).
In assay [5] the target is T2, PAX4 (Homo sapiens, UniProt O43316 9-242).
T2 sequence: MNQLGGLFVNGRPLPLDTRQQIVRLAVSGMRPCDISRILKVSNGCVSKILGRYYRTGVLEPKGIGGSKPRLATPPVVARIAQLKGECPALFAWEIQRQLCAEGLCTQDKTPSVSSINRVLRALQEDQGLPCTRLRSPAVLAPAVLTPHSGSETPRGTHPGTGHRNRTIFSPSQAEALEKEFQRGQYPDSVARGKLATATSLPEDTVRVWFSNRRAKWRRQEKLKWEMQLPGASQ

Assay [6] addresses HOXB6 (Homo sapiens, UniProt P17509 132-218, K202E).
Assay [7] deals with HOXB9 (Homo sapiens, UniProt P17482 171-250).
Assay [8] concerns the target HOXC9 (Homo sapiens, UniProt P31274 178-260).
The target of assay [9] is HOXC9 (Homo sapiens, UniProt P31274 178-260, R193K).
Assay [10] concerns the target HOXA2 (Homo sapiens, UniProt O43364 129-215, R185K).
Assay [11] concerns the target HOXC10 (Homo sapiens, UniProt Q9NYD6 254-340, K271E).
For the next assay, the target named is VAX1 (Homo sapiens, UniProt Q5SQQ9 86-172).
For assay [12], the target named is HOXB9 (Homo sapiens, UniProt P17482 171-250, R186Q).
Assay [13] deals with HOXC9 (Homo sapiens, UniProt P31274 178-260, R222W).
Assay [14] concerns the target T3, PAX4 (Homo sapiens, UniProt O43316 9-242, R227W).
T3 sequence: T2 sequence with R219W

Assay [15] concerns the target HOXA2 (Homo sapiens, UniProt O43364 129-215, Y150S).
For assay [16], the target named is HOXA7 (Homo sapiens, UniProt P31268 116-202, W177C).
In assay [17] the target is HOXA2 (Homo sapiens, UniProt O43364 129-215).
In assay [18] the target is HOXB6 (Homo sapiens, UniProt P17509 132-218).

Data on four sequences can be found in PMC11006913.

Changes are numbered by the printed parent chain.

Chain of HOXC10 (Homo sapiens, UniProt Q9NYD6 254-340) (Q9NYD6 254-340): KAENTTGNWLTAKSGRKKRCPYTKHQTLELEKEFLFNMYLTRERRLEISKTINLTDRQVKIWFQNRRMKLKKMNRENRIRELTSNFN
Chain of HOXC9 (Homo sapiens, UniProt P31274 178-260, R222W) (P31274 178-260 R222W): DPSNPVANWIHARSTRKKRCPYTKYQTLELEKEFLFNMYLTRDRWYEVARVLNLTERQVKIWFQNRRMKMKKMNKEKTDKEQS
Chain of HOXB9 (Homo sapiens, UniProt P17482 171-250, R186Q) (P17482 171-250 R186Q): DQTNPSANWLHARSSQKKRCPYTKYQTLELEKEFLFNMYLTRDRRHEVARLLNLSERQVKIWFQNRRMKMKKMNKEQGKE
Chain of HOXA2 (Homo sapiens, UniProt O43364 129-215) (O43364 129-215): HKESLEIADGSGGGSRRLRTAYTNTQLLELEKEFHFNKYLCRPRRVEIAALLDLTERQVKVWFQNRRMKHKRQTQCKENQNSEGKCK
Chain of HOXC9 (Homo sapiens, UniProt P31274 178-260, R193K) (P31274 178-260 R193K): as the sequence (P31274 178-260 R222W) above, with R16K, W45R counted along it
Chain of HOXA7 (Homo sapiens, UniProt P31268 116-202, W177C) (P31268 116-202 W177C): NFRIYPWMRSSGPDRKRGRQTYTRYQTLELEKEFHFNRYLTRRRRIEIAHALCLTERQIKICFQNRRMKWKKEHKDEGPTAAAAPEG
Chain of HOXB9 (Homo sapiens, UniProt P17482 171-250, T197M) (P17482 171-250 T197M): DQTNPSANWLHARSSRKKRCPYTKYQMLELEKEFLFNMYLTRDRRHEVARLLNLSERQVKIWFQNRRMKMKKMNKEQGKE
Chain of HOXA7 (Homo sapiens, UniProt P31268 116-202) (P31268 116-202): as the sequence (P31268 116-202 W177C) above, with C62W counted along it
Chain of VAX1 (Q5SQQ9 86-172): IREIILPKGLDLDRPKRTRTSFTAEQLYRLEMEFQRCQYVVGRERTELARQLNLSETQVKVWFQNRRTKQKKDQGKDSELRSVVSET
Chain of HOXB9 (Homo sapiens, UniProt P17482 171-250) (P17482 171-250): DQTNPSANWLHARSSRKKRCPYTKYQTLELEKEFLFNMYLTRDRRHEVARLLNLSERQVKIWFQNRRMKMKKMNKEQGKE
Chain of HOXB6 (Homo sapiens, UniProt P17509 132-218, K202E) (P17509 132-218 K202E): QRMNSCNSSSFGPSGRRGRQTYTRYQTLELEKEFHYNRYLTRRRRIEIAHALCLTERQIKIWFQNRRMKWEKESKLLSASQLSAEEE
Chain of HOXA2 (Homo sapiens, UniProt O43364 129-215, R185K) (O43364 129-215 R185K): as the sequence (O43364 129-215) above, with R57K counted along it
Chain of HOXC9 (Homo sapiens, UniProt P31274 178-260) (P31274 178-260): as the sequence (P31274 178-260 R222W) above, with W45R counted along it
Chain of HOXA2 (Homo sapiens, UniProt O43364 129-215, Y150S) (O43364 129-215 Y150S): as the sequence (O43364 129-215) above, with Y22S counted along it
Chain of HOXC9 (Homo sapiens, UniProt P31274 178-260, K195R) (P31274 178-260 K195R): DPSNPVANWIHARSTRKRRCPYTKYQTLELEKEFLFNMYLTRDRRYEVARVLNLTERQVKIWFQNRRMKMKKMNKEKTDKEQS
Chain of HOXC10 (Homo sapiens, UniProt Q9NYD6 254-340, K271E) (Q9NYD6 254-340 K271E): as the sequence (Q9NYD6 254-340) above, with K18E counted along it
Chain of HOXB6 (Homo sapiens, UniProt P17509 132-218) (P17509 132-218): as the sequence (P17509 132-218 K202E) above, with E71K counted along it

CTAATTAA: the binding signal with HOXB9 [1] was 10.2 upbm affinity estimate (log intensity, higher = more binding, comparable within an allelic series); in the assay with HOXC9 [2], 12.7 upbm affinity estimate (log intensity, higher = more binding, comparable within an allelic series); with VENTX, 13.1 upbm affinity estimate (log intensity, higher = more binding, comparable within an allelic series); with HOXA7 [3], 11.9 upbm affinity estimate (log intensity, higher = more binding, comparable within an allelic series); with HOXC10 [4], 12.2 upbm affinity estimate (log intensity, higher = more binding, comparable within an allelic series); with PAX4 [5], 12.9 upbm affinity estimate (log intensity, higher = more binding, comparable within an allelic series). Moreover, the binding signal was 10.1 upbm affinity estimate (log intensity, higher = more binding, comparable within an allelic series) with HOXB6 [6]; 11.8 upbm affinity estimate (log intensity, higher = more binding, comparable within an allelic series) with HOXB9 [7]; 12.6 upbm affinity estimate (log intensity, higher = more binding, comparable within an allelic series) in the assay with HOXC9 [8]; 12.6 upbm affinity estimate (log intensity, higher = more binding, comparable within an allelic series) with HOXC9 [9]; 13.8 upbm affinity estimate (log intensity, higher = more binding, comparable within an allelic series) with HOXA2 [10]; 12.3 upbm affinity estimate (log intensity, higher = more binding, comparable within an allelic series) with HOXC10 [11]. In addition, the binding signal is 13.7 upbm affinity estimate (log intensity, higher = more binding, comparable within an allelic series) with VAX1; 11.6 upbm affinity estimate (log intensity, higher = more binding, comparable within an allelic series) with HOXB9 [12]; 11.2 upbm affinity estimate (log intensity, higher = more binding, comparable within an allelic series) in the assay with HOXC9 [13]; 11.5 upbm affinity estimate (log intensity, higher = more binding, comparable within an allelic series) in the assay with PAX4 [14]; 11 upbm affinity estimate (log intensity, higher = more binding, comparable within an allelic series) in the assay with HOXA2 [15]; 8.82 upbm affinity estimate (log intensity, higher = more binding, comparable within an allelic series) with HOXA7 [16]. Moreover, the binding signal was 13 upbm affinity estimate (log intensity, higher = more binding, comparable within an allelic series) with HOXA2 [17] and 12.2 upbm affinity estimate (log intensity, higher = more binding, comparable within an allelic series) in the assay with HOXB6 [18].
On to TAATTATA, for which the binding signal is 10.3 upbm affinity estimate (log intensity, higher = more binding, comparable within an allelic series) with HOXB9 [1]; 12.8 upbm affinity estimate (log intensity, higher = more binding, comparable within an allelic series) in the assay with HOXC9 [2]; 12.4 upbm affinity estimate (log intensity, higher = more binding, comparable within an allelic series) with VENTX; 11.8 upbm affinity estimate (log intensity, higher = more binding, comparable within an allelic series) with HOXA7 [3]; 12.3 upbm affinity estimate (log intensity, higher = more binding, comparable within an allelic series) with HOXC10 [4]; 12.2 upbm affinity estimate (log intensity, higher = more binding, comparable within an allelic series) in the assay with PAX4 [5]. In addition, the binding signal with HOXB6 [6] was 10.3 upbm affinity estimate (log intensity, higher = more binding, comparable within an allelic series); with HOXB9 [7], 11.9 upbm affinity estimate (log intensity, higher = more binding, comparable within an allelic series); with HOXC9 [8], 12.8 upbm affinity estimate (log intensity, higher = more binding, comparable within an allelic series); with HOXC9 [9], 12.7 upbm affinity estimate (log intensity, higher = more binding, comparable within an allelic series); with HOXA2 [10] it was 13.7 upbm affinity estimate (log intensity, higher = more binding, comparable within an allelic series); with HOXC10 [11] it was 12.2 upbm affinity estimate (log intensity, higher = more binding, comparable within an allelic series). Also, the binding signal was 13.3 upbm affinity estimate (log intensity, higher = more binding, comparable within an allelic series) with VAX1; 11.6 upbm affinity estimate (log intensity, higher = more binding, comparable within an allelic series) with HOXB9 [12]; 11.2 upbm affinity estimate (log intensity, higher = more binding, comparable within an allelic series) with HOXC9 [13]; 11.1 upbm affinity estimate (log intensity, higher = more binding, comparable within an allelic series) with PAX4 [14]; 11.1 upbm affinity estimate (log intensity, higher = more binding, comparable within an allelic series) with HOXA2 [15]; 9 upbm affinity estimate (log intensity, higher = more binding, comparable within an allelic series) with HOXA7 [16]. The binding signal with HOXA2 [17] was 13 upbm affinity estimate (log intensity, higher = more binding, comparable within an allelic series); with HOXB6 [18], 12.3 upbm affinity estimate (log intensity, higher = more binding, comparable within an allelic series).
In the case of GCTAATTA, the binding signal was 10.2 upbm affinity estimate (log intensity, higher = more binding, comparable within an allelic series) with HOXB9 [1]; 12.5 upbm affinity estimate (log intensity, higher = more binding, comparable within an allelic series) with HOXC9 [2]; 13.5 upbm affinity estimate (log intensity, higher = more binding, comparable within an allelic series) in the assay with VENTX; 12.1 upbm affinity estimate (log intensity, higher = more binding, comparable within an allelic series) with HOXA7 [3]; 12.9 upbm affinity estimate (log intensity, higher = more binding, comparable within an allelic series) with PAX4 [5]; 10.1 upbm affinity estimate (log intensity, higher = more binding, comparable within an allelic series) with HOXB6 [6]. The binding signal with HOXB9 [7] was 11.8 upbm affinity estimate (log intensity, higher = more binding, comparable within an allelic series); with HOXC9 [8], 12.6 upbm affinity estimate (log intensity, higher = more binding, comparable within an allelic series); with HOXC9 [9] it was 12.5 upbm affinity estimate (log intensity, higher = more binding, comparable within an allelic series); with HOXA2 [10], 14.1 upbm affinity estimate (log intensity, higher = more binding, comparable within an allelic series); with HOXC10 [11], 12.1 upbm affinity estimate (log intensity, higher = more binding, comparable within an allelic series); with VAX1 it was 14 upbm affinity estimate (log intensity, higher = more binding, comparable within an allelic series). The binding signal is 11.5 upbm affinity estimate (log intensity, higher = more binding, comparable within an allelic series) with HOXB9 [12]; 10.9 upbm affinity estimate (log intensity, higher = more binding, comparable within an allelic series) in the assay with HOXC9 [13]; 11.4 upbm affinity estimate (log intensity, higher = more binding, comparable within an allelic series) with PAX4 [14]; 10.8 upbm affinity estimate (log intensity, higher = more binding, comparable within an allelic series) in the assay with HOXA2 [15]; 8.89 upbm affinity estimate (log intensity, higher = more binding, comparable within an allelic series) with HOXA7 [16]; 13.4 upbm affinity estimate (log intensity, higher = more binding, comparable within an allelic series) with HOXA2 [17]. The binding signal with HOXB6 [18] is 12.5 upbm affinity estimate (log intensity, higher = more binding, comparable within an allelic series).
As for ATAATTAC, the binding signal was 10.5 upbm affinity estimate (log intensity, higher = more binding, comparable within an allelic series) in the assay with HOXB9 [1]; 13 upbm affinity estimate (log intensity, higher = more binding, comparable within an allelic series) in the assay with HOXC9 [2]; 12.5 upbm affinity estimate (log intensity, higher = more binding, comparable within an allelic series) in the assay with VENTX; 12.2 upbm affinity estimate (log intensity, higher = more binding, comparable within an allelic series) with HOXA7 [3]; 12.4 upbm affinity estimate (log intensity, higher = more binding, comparable within an allelic series) in the assay with HOXC10 [4]; 12.3 upbm affinity estimate (log intensity, higher = more binding, comparable within an allelic series) with PAX4 [5]. Also, the binding signal was 10.2 upbm affinity estimate (log intensity, higher = more binding, comparable within an allelic series) with HOXB6 [6]; 12.1 upbm affinity estimate (log intensity, higher = more binding, comparable within an allelic series) in the assay with HOXB9 [7]; 13 upbm affinity estimate (log intensity, higher = more binding, comparable within an allelic series) with HOXC9 [8]; 12.9 upbm affinity estimate (log intensity, higher = more binding, comparable within an allelic series) with HOXC9 [9]; 13.9 upbm affinity estimate (log intensity, higher = more binding, comparable within an allelic series) in the assay with HOXA2 [10]; 12.4 upbm affinity estimate (log intensity, higher = more binding, comparable within an allelic series) in the assay with HOXC10 [11]. For the same sequence, the binding signal is 13.4 upbm affinity estimate (log intensity, higher = more binding, comparable within an allelic series) in the assay with VAX1; 11.9 upbm affinity estimate (log intensity, higher = more binding, comparable within an allelic series) with HOXB9 [12]; 11.1 upbm affinity estimate (log intensity, higher = more binding, comparable within an allelic series) with HOXC9 [13]; 11.2 upbm affinity estimate (log intensity, higher = more binding, comparable within an allelic series) with PAX4 [14]; 11.1 upbm affinity estimate (log intensity, higher = more binding, comparable within an allelic series) with HOXA2 [15]; 9.02 upbm affinity estimate (log intensity, higher = more binding, comparable within an allelic series) with HOXA7 [16]. Moreover, the binding signal is 13.1 upbm affinity estimate (log intensity, higher = more binding, comparable within an allelic series) in the assay with HOXA2 [17] and 12.6 upbm affinity estimate (log intensity, higher = more binding, comparable within an allelic series) in the assay with HOXB6 [18].
